Screens as filed in PubChem BioAssay.
12-LOX inh: Primary qHTS assay for inhibitors of human arachidonate 12S-lipoxygenase (ALOX12): Round 2 | Polyunsaturated fatty acid lipoxygenase ALOX12 (Homo sapiens), P18054 | 1.1% of 580,000 active | purified 12hLO, xylenol orange hydroperoxide absorbance | Potency, µM (top dose mostly 108 µM), for inactives: at the highest dose activity change, negative = inhibition, usual class: inhibitors; further: potency means the concentration at half of the fitted maximal effect
Target sequence (P18054 whole entry, looked up): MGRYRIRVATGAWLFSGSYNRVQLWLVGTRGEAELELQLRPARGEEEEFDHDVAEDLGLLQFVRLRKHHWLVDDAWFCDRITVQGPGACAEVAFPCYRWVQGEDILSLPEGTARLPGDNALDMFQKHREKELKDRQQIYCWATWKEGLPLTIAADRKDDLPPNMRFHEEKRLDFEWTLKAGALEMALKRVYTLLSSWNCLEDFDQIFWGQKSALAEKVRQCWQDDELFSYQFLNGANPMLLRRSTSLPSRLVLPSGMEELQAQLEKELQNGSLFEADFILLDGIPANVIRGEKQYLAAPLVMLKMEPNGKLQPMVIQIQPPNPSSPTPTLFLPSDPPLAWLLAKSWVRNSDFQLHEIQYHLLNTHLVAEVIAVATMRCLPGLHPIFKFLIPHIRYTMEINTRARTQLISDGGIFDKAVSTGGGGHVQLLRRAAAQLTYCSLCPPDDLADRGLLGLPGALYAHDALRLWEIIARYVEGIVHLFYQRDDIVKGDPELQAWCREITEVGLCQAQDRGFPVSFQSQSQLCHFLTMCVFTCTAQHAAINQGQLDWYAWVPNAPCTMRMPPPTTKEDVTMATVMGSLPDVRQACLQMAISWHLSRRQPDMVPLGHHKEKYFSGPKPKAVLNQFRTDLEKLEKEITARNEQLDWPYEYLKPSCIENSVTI
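Hydroperoxide product was detected by ferrous iron/xylenol orange as the 573 to 405 nm absorbance ratio. Arachidonic acid at 40 uM (final) was turned over for 30 min at room temperature by 150 nM human 12hLO, pH 7.0 Hepes buffer, after 15 min compound preincubation.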
HT1080NT lethal: qHTS for induction of synthetic lethality in tumor cells producing 2HG: qHTS for the HT-1080-NT fibrosarcoma cell line; Potency, µM (doses to about 46.1 µM), without a hit: top-dose activity, negative = less viability, actives largely listed as cytotoxic; HT-1080-NT fibrosarcoma viability, CellTiter-Glo ATP luminescence, 48 h; 1.6% of 360,000 active;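 further: NT is the 2HG producing partner of a matched IDH1 knockdown line; potency means the concentration at half of the fitted maximal effect; 0% = DMSO-treated cells and -100% = media-only wells without cells; nearly all actives have a fitted effect of over 55% in size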
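Read-out is CellTiter-Glo luminescence after 10 minutes at room temperature, following 48 hours' compound treatment of HT-1080-NT cells (750 cells/well, RPMI, 5% FBS, 37 degrees C).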
DT40 TDP1 CPT: qHTS for Inhibitors of human tyrosyl-DNA phosphodiesterase 1 (TDP1): qHTS in cells in presence of CPT; chicken DT40 Tdp1-/-;hTDP1 cells + 20 nM CPT, ATP luminescence, 48 h; Potency, µM (highest dose often 46.2 µM), inactives show at the highest dose activity change, negative = growth inhibition, actives largely listed as inhibitors; 12% of 420,000 active; AID 686979, 2013; further: potency means the concentration at half of the fitted maximal effect; nearly all actives have a fitted effect of over 55% in size
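Chicken DT40 Tdp1-/- cells complemented with human TDP1, 400 cells/well, exposed to compounds plus 20 nM camptothecin for at least 48 h at 37 C; viability read as ATP content by CellTiter-Glo luminescence.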
IL-1B inflam inh: qHTS for Inhibitors of Inflammasome Signaling: IL-1-beta AlphaLISA Primary Screen; AID 743279, 2014; THP-1 LPS/ATP IL-1B secretion, AlphaLISA, 16 h; active compounds read low; 4.7% of 360,000 active; activity change, % at 57.5 µM; in the data active means activity change below about -50%; inconclusive means mostly about -30% to -49%
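Secreted IL-1B measured by AlphaLISA bead assay after 16 h compound exposure of THP-1 cells; compounds (final up to 57.5 uM) added 1 h before LPS (250 ng/mL) and ATP (1.25 mM) stimulation; lower signal means less secretion.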
DT40 TDP1 no CPT: qHTS for Inhibitors of human tyrosyl-DNA phosphodiesterase 1 (TDP1): qHTS in cells in absence of CPT; Potency, µM (titrated, usually from 46.2 µM), inactives show top-dose activity change, negative = growth inhibition, usual class: inhibitors; AID 686978, 2013; DT40 Tdp1-/- hTDP1 cells, no CPT, ATP luminescence, 48 h; 15% of 420,000 active; further: potency means the concentration at half of the fitted maximal effect; nearly all actives have a fitted effect of over 55% in size
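DT40 Tdp1-/-;hTDP1 cells, no CPT (DMSO vehicle only), 400 cells/well; compounds pin-transferred; ≥48 hr, 37 °C; CellTiter-Glo 30 min RT dark, luminescence read.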
HT1080 IDH1KD tx: qHTS for induction of synthetic lethality in tumor cells producing 2HG: qHTS for the HT-1080-IDH1KD cell line | Potency, µM (doses to about 46.1 µM), for inactives: at the top dose activity, negative = toxicity, hits mostly cytotoxic | 2% of 360,000 active | HT-1080 IDH1 knockdown viability, ATP luminescence, 48 h;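 further: potency means the concentration at half of the fitted maximal effect; 0% = DMSO wells and -100% = cell-free medium wells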
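IDH1KD HT-1080 cells, 750/well, RPMI + 5% FBS; compound pinned after 2 h settling; 48 h, 37 °C; CellTiter-Glo luminescence; % activity normalised to DMSO and no-cell wells; curves fitted, classed by r2 and efficacy.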
Active calls of the source: *; [ ] = another dose, or the depositor's remark. Shown is part of a subset that was picked to be rich in hits. Unless noted, the call rests on the fitted dose curve; in most records, active means well fitted curve in the direction sought with a large enough effect; inconclusive means small, poorly fitted or top-dose-only effect, or another doubt; inactive means no such curve, though single readings can be large; an effect the other way counts as inactive or inconclusive. Unless noted, on the % scale 0 is the no-effect control and ±100 the full control effect.

What do the screens show for `Cc1ccc2nc3c(cc(C(=O)NC4CCCCC4)c(=N)n3C3CCCCC3)c(=O)n2c1`?
12-LOX inh: -12%; HT1080NT lethal: 1%; DT40 TDP1 CPT: inconclusive; IL-1B inflam inh: 6; DT40 TDP1 no CPT: 15µM*; HT1080 IDH1KD tx: inconclusive

How did C[C@@H]1CN(C[C@@H]2CN(C(=O)C3CCC3)C[C@@H]2CO)C[C@H](C)O1 do in these assays?
12-LOX inh: 27%

Results for CCOC(=O)C1CCN(C(=O)Nc2ccc(OC(F)(F)F)cc2)CC1 ?
12-LOX inh: inconclusive; HT1080NT lethal: 2%; DT40 TDP1 CPT: -19%; DT40 TDP1 no CPT: inconclusive; HT1080 IDH1KD tx: 12%

What do the screens show for `COc1cc(C(=O)N2CCCCC2c2cc(C(=O)Nc3ccccc3)no2)cc(OC)c1C` (stereo not given)?
12-LOX inh: -3%; HT1080NT lethal: -18%; DT40 TDP1 CPT: inconclusive; IL-1B inflam inh: inconclusive; DT40 TDP1 no CPT: inconclusive; HT1080 IDH1KD tx: inconclusive

What do the screens show for `Cc1ccc(C(=O)Nc2ccc(C)c(S(=O)(=O)Nc3ccccc3Cl)c2)s1`?
12-LOX inh: -20%; HT1080NT lethal: -21%; DT40 TDP1 CPT: inconclusive; IL-1B inflam inh: -62*; DT40 TDP1 no CPT: inconclusive; HT1080 IDH1KD tx: inconclusive

What do the screens show for `CC(=O)N1CCC(Oc2ccccc2)C1` (stereo not given)?
12-LOX inh: -5%

How did Cc1cc(C)cc(C(=O)N2[C@@H]3CC[C@H]2CC(NC(=O)c2cnc(C)cn2)C3)c1 (stereo not given in full) do in these assays?
12-LOX inh: 3%

Results for CCOC(=O)c1cnc2ccc(C(=O)OC)cc2c1NCCN1CCOCC1 ?
12-LOX inh: -5%; HT1080NT lethal: -2%; DT40 TDP1 CPT: inconclusive; IL-1B inflam inh: -27; DT40 TDP1 no CPT: -18%; HT1080 IDH1KD tx: 14%

How did COC(=O)c1cc(NC(=O)c2cc3c(-c4ccccc4F)nn(C)c3s2)cc(C(=O)OC)c1 do in these assays?
12-LOX inh: -26%; DT40 TDP1 CPT: 3.3µM*; DT40 TDP1 no CPT: inconclusive

What do the screens show for `Cc1nn(CC(=O)Nc2ccc(C(C)C)cc2)c(=O)c2cccn12`?
12-LOX inh: -4%

What do the screens show for `COc1ccc(/C=C/C(=O)OCC(=O)NCCc2ccccc2)c(OC)c1`?
12-LOX inh: -3%; HT1080NT lethal: 5%; DT40 TDP1 CPT: inconclusive; IL-1B inflam inh: 5; DT40 TDP1 no CPT: 21µM*; HT1080 IDH1KD tx: 11%

What do the screens show for `O=C(C(=O)N1CCC(CNS(=O)(=O)c2ccc(OC(F)(F)F)cc2)CC1)c1cc2ccccc2o1`?
12-LOX inh: -11%

How did CC(=O)c1c(C)oc2ccc(NS(=O)(=O)c3ccc(C)cc3)cc12 do in these assays?
12-LOX inh: -7%; HT1080NT lethal: -10%; DT40 TDP1 CPT: inconclusive; IL-1B inflam inh: 37; DT40 TDP1 no CPT: 8.2µM*; HT1080 IDH1KD tx: -9%

How did NCCC(=O)N1CCCC2(Cc3ccccc3CN2C(=O)c2cccc(Cl)c2)C1 (stereo not given) do in these assays?
12-LOX inh: 6%[6.33 µM]

Results for Clc1cc(NCC2CCCCCC2)n2nccc2n1 ?
12-LOX inh: 47%[176 µM]

What do the screens show for `CC1(C(=O)NS(=O)(=O)C2CC2)CCCN(C(=O)c2cccc(C(F)(F)F)c2)C1` (stereo not given)?
12-LOX inh: -5%; HT1080NT lethal: 21%; DT40 TDP1 CPT: inconclusive; IL-1B inflam inh: 40; DT40 TDP1 no CPT: 4.1µM*; HT1080 IDH1KD tx: 8%

Results for CCN(CC)CCNC(=O)c1[nH]c2ccc(OCc3ccccc3)cc2c1C ?
12-LOX inh: inconclusive; HT1080NT lethal: inconclusive; DT40 TDP1 CPT: inconclusive; IL-1B inflam inh: -95*; DT40 TDP1 no CPT: inconclusive; HT1080 IDH1KD tx: inconclusive

What do the screens show for `Cc1nn(C)c2c1c(C(F)(F)F)cc(=O)n2C(C)C(=O)NCCc1ccccc1` (stereo not given)?
12-LOX inh: -6%; DT40 TDP1 CPT: 0.18µM*; DT40 TDP1 no CPT: -83%

How did CCCc1c(C(=O)OCC)[nH]c2c1C(=O)CC(c1ccc(F)cc1)C2 (stereo not given) do in these assays?
12-LOX inh: -21%

Results for COc1cc(/C=C2\SC(=N)N(c3ccc(F)cc3)C2=O)ccc1O ?
12-LOX inh: inconclusive; HT1080NT lethal: inconclusive; DT40 TDP1 CPT: 26µM*; IL-1B inflam inh: 2; DT40 TDP1 no CPT: 23µM*; HT1080 IDH1KD tx: inconclusive

How did O=C(CSc1nnnn1-c1cccc2c1CCCC2)N1CCCC1 do in these assays?
12-LOX inh: 0%[57.4 µM]; HT1080NT lethal: 2%; DT40 TDP1 CPT: 16µM*; IL-1B inflam inh: 24; DT40 TDP1 no CPT: 23µM*; HT1080 IDH1KD tx: 9%

What do the screens show for `CC[C@]1(C(=O)OC)[C@H]2C(=O)N(C)C(=O)[C@H]2[C@H]2CN=C(SCc3ccc(Cl)cc3)N21`?
12-LOX inh: inconclusive; HT1080NT lethal: -2%; DT40 TDP1 CPT: inconclusive; IL-1B inflam inh: 0; DT40 TDP1 no CPT: inconclusive; HT1080 IDH1KD tx: 4%

How did COc1ccc(-c2c(C#Cc3ccsc3)c3ccccc3n2C)cc1 do in these assays?
12-LOX inh: -29%; HT1080NT lethal: -12%; DT40 TDP1 CPT: 21µM*; IL-1B inflam inh: 21; DT40 TDP1 no CPT: 23µM*; HT1080 IDH1KD tx: -1%
